KCNQ2 inh: blocks the rat KCNQ2 potassium channel; O88943; CHO-K1 KCNQ2, FluxOR thallium flux, 20 min; active compounds read low; B-score at 10 µM; actives 1.1% (n = 310,000);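 active = fluorescence ratio B-score at most minus 3 library SDs, with starting brightness B-score within 2 library SDs, cut at about -5.5 in these data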
Target sequence (O88943 whole entry, looked up): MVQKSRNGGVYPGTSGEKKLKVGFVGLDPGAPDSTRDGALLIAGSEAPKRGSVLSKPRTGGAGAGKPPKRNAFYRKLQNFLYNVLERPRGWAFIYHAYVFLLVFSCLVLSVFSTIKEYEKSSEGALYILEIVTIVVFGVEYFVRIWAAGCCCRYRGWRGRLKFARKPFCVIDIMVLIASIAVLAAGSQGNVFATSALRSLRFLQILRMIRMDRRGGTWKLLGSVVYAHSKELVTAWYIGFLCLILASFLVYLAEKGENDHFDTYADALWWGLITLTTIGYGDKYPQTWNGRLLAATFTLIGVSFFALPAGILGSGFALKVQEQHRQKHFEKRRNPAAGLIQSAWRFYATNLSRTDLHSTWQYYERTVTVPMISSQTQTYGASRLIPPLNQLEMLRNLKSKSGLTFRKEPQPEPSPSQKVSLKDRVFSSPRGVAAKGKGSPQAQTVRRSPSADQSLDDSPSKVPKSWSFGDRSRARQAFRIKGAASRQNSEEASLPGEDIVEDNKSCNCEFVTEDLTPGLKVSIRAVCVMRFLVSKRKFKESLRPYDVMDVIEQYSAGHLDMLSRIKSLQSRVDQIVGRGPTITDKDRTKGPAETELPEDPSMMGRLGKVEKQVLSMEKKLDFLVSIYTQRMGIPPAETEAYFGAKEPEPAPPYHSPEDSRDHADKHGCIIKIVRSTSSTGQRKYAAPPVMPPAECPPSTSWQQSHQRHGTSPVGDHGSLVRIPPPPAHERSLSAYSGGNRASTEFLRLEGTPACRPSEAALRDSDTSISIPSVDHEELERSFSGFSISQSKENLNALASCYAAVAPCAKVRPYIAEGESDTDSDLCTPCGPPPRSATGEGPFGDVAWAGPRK
KCNQ2 pot: enhances the rat KCNQ2 potassium channel; CHO-K1 KCNQ2, FluxOR thallium flux fluorescence; active compounds read high; B-score at 10 µM; actives 0.54% (n = 310,000); AID 2239;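 active = fluorescence ratio B-score at least 3 SD of library B-scores, with initial fluorescence B-score within 3 of them, cut at about 5.3 in these data; same plate scores as AID 2156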;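 note: B-score of peak minus minimum over baseline fluorescence ratio after K+ and Tl+ stimulus; positive B-score means potentiation of KCNQ2 with more thallium influx and brighter signal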
KCNQ2 inh conf: rat KCNQ2 channel inhibition, confirmatory screen | actives 57% (n = 1,000) | KCNQ2-expressing cells, thallium flux; active compounds read low | shares compounds with KCNQ2 inh | activity change, negative = inhibition, % at 10 µM;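 note: 0% = vehicle wells and values are ratio percent relative to vehicle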
KCNQ1 spec: human KCNQ1 activity in KCNQ2 inhibitor specificity screen. KCNQ1-expressing cells, FluxOR thallium flux fluorescence; active compounds read low. activity change, negative = inhibition, % at 10 µM. shares compounds with KCNQ2 inh. actives 15% (n = 1,000);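 active = activity change at least 3 SD of negative controls below their mean in both duplicate wells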;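 note: CHO cells stably transfected with KCNQ1 and depolarized by potassium stimulus; peak minus minimum fluorescence over baseline after thallium addition; 0% = vehicle negative control and -100% = blank without thallium stimulus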
CHO Tl ctr: activity in parental CHO cells lacking KCNQ2; shares compounds with KCNQ2 inh; thallium flux counter-screen; active compounds read low; activity change, % at 10 µM; actives 14% (n = 1,000);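 note: 0% = vehicle negative controls with stimulus buffer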
KCNQ2 inh confirm: blocks rat KCNQ2 current in automated patch clamp; shares compounds with KCNQ2 inh; KCNQ2-expressing cells; calls only at 10 µM; actives 49% (n = 550); AID 588531
Starred values were filed as active, the others as inactive; i = inactive; x = no result given; + = active, no number. The list is not random: actives were taken first. Their share in the collection is about 1.6%. Unless noted, the rule behind the calls is not given here.

SMILES	KCNQ2 inh	KCNQ2 pot	KCNQ2 inh conf	KCNQ1 spec	CHO Tl ctr	others
Cc1ccc(OCc2ccc(C(=O)NN)o2)cc1C	i	x	x	x	x
N#C/C(=C\C=C\c1ccccc1)C(=O)Nc1ccccc1	-7.4*	-7.4	i	i	i
CS(=O)(=O)c1ccc(-n2nnc3ccccc32)c([N+](=O)[O-])c1	i	x	x	x	x
COc1cc(Cl)ccc1OCc1cc(C(=O)NCCCN2CCCC2=O)no1	i	0.09	x	x	x
CC(=O)OC1COC(N2CCc3cc(Br)c([N+](=O)[O-])cc32)C(OC(C)=O)C1OC(C)=O (configuration not stated)	i	x	x	x	x
COc1ccc(/C=C2\C(=O)c3ccccc3OC2c2ccccc2)cc1 (configuration not stated)	i	x	x	x	x
CCCCCC(=O)N/N=C/c1ccco1	i	7.2*	x	x	x
CC(C)Cn1c(-c2ccc(Cl)cc2)cnc1SCC(=O)N1CCOCC1	i	0.66	x	x	x
O=C(NCCCSc1ccccc1)c1cc(Cl)ccc1O	i	x	x	x	x
COc1ccc(-c2cc(C(F)(F)F)n3ncc(C(=O)N4CCc5ccccc5C4)c3n2)cc1	-6.8*	-6.8	i	i	i
COc1ccccc1C(=O)NCC(c1cccs1)N1CCc2ccccc21 (configuration not stated)	-7.2*	-7.2	i	i	i
Cc1ccc2nc(-c3ccccc3)cc(C(=O)N(C)CC(=O)Nc3ccccc3Br)c2c1	-8.1*	-8.1	i	i	i
O=C(COC(=O)Cc1cccc(C(F)(F)F)c1)Nc1ccccc1	i	1.4	x	x	x
COc1ccc(/C=C2\SC(=N)N(c3nccs3)C2=O)cc1OC	i	4.8	x	x	x
CCCC(O)(c1ccc(OC)cc1)C(CN1CCOCC1)c1ccc(Cl)cc1 (configuration not stated)	i	5.2	x	x	x
Cc1ccc(S(=O)(=O)n2nc(-c3ccc(Cl)cc3)nc2NCc2ccco2)cc1	-9.3*	-9.3	i	i	i
CCc1ccc(NC(=S)NCc2ccccc2)cc1	i	0.74	x	x	x
CCC(Oc1ccccc1)C(=O)Nc1cc(C(F)(F)F)ccc1N1CCOCC1 (configuration not stated)	-7*	-7	i	i	i
CCCCOc1cccc(OCCCC)c1C(=O)Nc1cc(C)on1	-9.7*	-9.7	-43%*	-34%*	-34%*	KCNQ2 inh confirm=+
CSc1ccc(/C=C/C(=O)N2CCN(c3ccccn3)CC2)cc1	i	0.13	x	x	x
CCN(CC)CCNC(=O)C(=O)NCC1OCCN1S(=O)(=O)c1cccs1 (configuration not stated)	i	0.01	x	x	x
CN(C(=O)COc1ccc(Cl)cc1Br)C1CCCCC1	-7.8*	-7.8	-30%*	i	i	KCNQ2 inh confirm=+
COc1cc(/C=N/NC2=NS(=O)(=O)c3ccccc32)cc(OC)c1OC	i	1.1	x	x	x
O=C(CN1N=C(c2ccc(Cl)cc2)CCC1=O)NCCN1CCc2ccccc2C1	i	x	x	x	x
CS(=O)(=O)N(CC(=O)Nc1cccc(Cl)c1Cl)c1ccccc1	i	x	x	x	x
SMILES	KCNQ2 inh	KCNQ2 pot	KCNQ2 inh conf	KCNQ1 spec	CHO Tl ctr	others
O=c1c2ccccc2[nH]c(=S)n1Cc1ccccc1	i	0.43	x	x	x
CCOC(=O)N1CCC(N2CCCC(C(=O)c3ccccc3OC)C2)CC1 (configuration not stated)	i	x	x	x	x
COc1ccc(CCNC(=O)CSc2nc3ccccc3o2)cc1	i	x	x	x	x
CN(C(=O)c1ccc2c(c1)OCCO2)c1c(N)n(Cc2ccccc2)c(=O)[nH]c1=O	i	x	x	x	x
Oc1ccccc1-c1n[nH]c(=S)n1Cc1ccccc1	i	3.3	x	x	x
O=C(Nc1cccc2ccccc12)N1N=CCC1c1ccccc1 (configuration not stated)	i	x	x	x	x
CCOC(=O)C1CCN(C2=C(NS(=O)(=O)c3ccc(Cl)cc3)C(=O)c3ccccc3C2=O)CC1	i	x	x	x	x
COc1cccc(-c2cc3nc(-c4ccccc4)cc(N4CCC5(CC4)OCCO5)n3n2)c1	-8.4*	-8.4	-32%*	i	i	KCNQ2 inh confirm=i
CN(C)c1nc(-c2cn(CCC#N)c3ccccc23)cs1	i	x	x	x	x
Cc1cc(Oc2cnn(C(C)(C)C)c(=O)c2Cl)cc(C(C)C)c1	-11*	-11	-34%*	-30%*	-32%*	KCNQ2 inh confirm=i
OCC(O)CN1CCCC1 (configuration not stated)	i	x	x	x	x
O=C(NC1c2ccccc2-c2ccccc21)N1CCCCC1	-6.8*	-6.8	-25%*	i	i	KCNQ2 inh confirm=+
O=C(/C=C/c1ccccc1Cl)Nc1ccccc1	i	x	x	x	x
O=C(Nc1nnc(-c2ccc(F)cc2)o1)c1cc(Cl)sc1Cl	i	16*	x	x	x
Cc1nnc(SC(C)C(=O)NC2CCCc3ccccc32)n1-c1ccccc1 (configuration not stated)	-6.6*	-6.6	-37%*	i	i	KCNQ2 inh confirm=+
COc1ccc([N+](=O)[O-])c(S(=O)(=O)c2ccc(Cl)cc2)n1	-9.9*	-9.9	-32%*	-28%*	-22%*	KCNQ2 inh confirm=+
COc1ccc(S(=O)(=O)N(C)CC(=O)NC2CCCCC2)cc1Cl	i	0.01	x	x	x
CCCCCCCCCCCCCCCC(O)C(N)CO (configuration not stated)	-10*	-10	i	i	i
COc1ccc(C(=O)Nc2ccccc2C(N)=O)cc1	i	0.25	x	x	x
O/N=C1/C2C3C(Br)C4C5CC(C1C53)C24 (configuration not stated)	i	1.3	x	x	x
O=C(CCN1CCCCC1)c1ccc2c(c1)OCCO2	i	x	x	x	x
Cc1ccc2cc(C(c3nnnn3C3CCCC3)N3CCOCC3)c(=O)[nH]c2c1C (configuration not stated)	-9.5*	-9.5	i	i	i
O=C(/C=C/c1cccc(OCc2ccccc2)c1)c1cccnc1	-6.8*	-6.8	-29%*	i	i	KCNQ2 inh confirm=i
Cc1ccc(N2CC(C(=O)Nc3ccc(N4CCOCC4)cc3)CC2=O)cc1C (configuration not stated)	i	x	x	x	x
Oc1ccccc1C1=NN(c2ccccc2)C(c2ccc(F)cc2)C1 (configuration not stated)	i	2.9	x	x	x
CCOC(=O)Cc1c(C)nc(Cc2ccc(OC(C)C)cc2)[nH]c1=O	i	0.44	x	x	x
O=C(OCc1cccc([N+](=O)[O-])c1)c1cnccn1	i	1.6	x	x	x
COc1ccc(C2(C)NC(=O)N(CC(=O)NCc3ccccc3F)C2=O)cc1 (configuration not stated)	i	2.1	x	x	x

High-throughput results: PubChem BioAssay, Johns Hopkins Ion Channel Center
